# Assay outcomes: PubChem, National Center for Advancing Translational Sciences (NCATS)
# TRPV1 potentiator = potentiators of human vanilloid receptor 1 (TRPV1); hit rate 0.02% among 320,000; TRPV1-expressing cells, Fluo-8 calcium influx, capsaicin EC20 potentiation; potentiation, % at 8.33 µM; Q8NER1; AID 540277; in the data active = potentiation above about 80%; inconclusive = between about 30% and that limit; note: 0% is about no effect
# Target sequence (Q8NER1 whole entry, looked up): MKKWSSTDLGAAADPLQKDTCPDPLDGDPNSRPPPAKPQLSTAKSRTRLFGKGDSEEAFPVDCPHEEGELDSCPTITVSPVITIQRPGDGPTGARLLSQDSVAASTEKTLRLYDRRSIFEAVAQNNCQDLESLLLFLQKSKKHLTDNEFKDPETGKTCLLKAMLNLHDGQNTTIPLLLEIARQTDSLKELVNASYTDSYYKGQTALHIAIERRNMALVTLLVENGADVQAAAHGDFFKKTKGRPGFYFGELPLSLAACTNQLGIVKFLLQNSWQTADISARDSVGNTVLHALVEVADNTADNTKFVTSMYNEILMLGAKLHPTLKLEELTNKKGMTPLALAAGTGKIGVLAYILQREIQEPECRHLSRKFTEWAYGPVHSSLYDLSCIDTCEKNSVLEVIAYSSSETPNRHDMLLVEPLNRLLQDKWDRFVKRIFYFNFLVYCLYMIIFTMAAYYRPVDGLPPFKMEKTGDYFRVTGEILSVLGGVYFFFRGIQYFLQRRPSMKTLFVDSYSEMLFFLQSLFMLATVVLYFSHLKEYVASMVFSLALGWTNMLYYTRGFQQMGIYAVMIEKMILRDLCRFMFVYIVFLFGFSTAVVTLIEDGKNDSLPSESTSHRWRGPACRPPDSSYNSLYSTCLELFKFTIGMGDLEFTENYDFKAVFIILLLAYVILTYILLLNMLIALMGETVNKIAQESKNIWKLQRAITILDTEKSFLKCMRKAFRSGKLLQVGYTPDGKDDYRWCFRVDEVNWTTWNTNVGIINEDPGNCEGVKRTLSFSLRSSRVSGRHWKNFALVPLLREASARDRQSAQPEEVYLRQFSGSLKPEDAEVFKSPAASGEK
#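 Cells expressing TRPV1 were dye-loaded with Fluo-8 and read kinetically: 10 s baseline, 3 min after compound (agonist portion), then 2 min after EC20 capsaicin (allosteric enhancer portion). Calcium-bound dye fluorescence at 480/520 nm.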
# ELG1 repair inh = ELG1-dependent DNA repair inhibition. Potency, µM (titrated, usually from 46.1 µM), for the others: at the top dose activity change, negative = inhibition, hits mostly inhibitors. HEK293T ELG1-luciferase reporter, luminescence, 16 h; DNA damage induced by 5-fluorouridine. AID 504467. hit rate 2.3% among 330,000; note: potency is the fitted concentration of half-maximal effect; % is set by controls: 0 for no effect and ±100 for the full control effect; nearly all actives have a fitted effect of over 55% in size
#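 Overnight (16 hr) co-exposure of 2,000 cells/well to 5-fluorouridine and compound at 37 °C preceded detection. Luciferase was quantified via ONE-Glo luminescence; loss of signal denotes inhibition.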
# TRPV1 ag = agonists of human vanilloid receptor 1 (TRPV1). Q8NER1. TRPV1-expressing cells, Fluo-8 calcium influx, agonist mode. activation, % at 8.33 µM. hit rate 0.19% among 320,000; in the data active = activation above about 80%; inconclusive = between about 30% and that limit; note: 0% is about no effect
#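 TRPV1-expressing cells were cultured overnight at 35.5C and loaded with Fluo-8 calcium dye for 40 to 90 min at room temperature. After a 10 s baseline, compound was added and calcium influx was read kinetically for 3 min (ex 480/em 520 nm).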
# FUS suppressor = FUS proteinopathy suppression in yeast; hit rate 0.24% among 390,000; Potency, µM (top dose mostly 76.6 µM), usual class: activators; S. cerevisiae FUS-expressing, growth rescue, OD600, 24 h;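 note: potency is the fitted concentration of half-maximal effect; plate controls were DMSO vehicle for no effect and reference control for full effect; nearly all actives have a fitted effect of over 55% in size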
#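 Galactose (2%) drives FUS expression in yeast precultured in raffinose; seeding density OD 0.005. Test compounds incubated 24hr at 30C and 99% humidity before absorbance at 600 nm was measured.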
# Giardia killer = kills Giardia lamblia. Giardia lamblia trophozoite viability. activity change, % at 7.66 µM, hits read low. hit rate 0.15% among 340,000. AID 540267; in the data active = activity change below about -80%; inconclusive = between about -30% and that limit;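 note: parasites exposed to compound for two days anaerobically before the ATP read; % is set by controls: 0 for no effect and ±100 for the full control effect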
#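 Giardia trophozoites, 100 cells per well, were exposed to compounds for 48 hrs at 37 deg C under anaerobic conditions; viability was then read as ATP content by bioluminescence after 15-30 min at room temperature.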
# ELG1 FLuc counter = luciferase inhibition in cell-free luciferin readout for ELG1 hits | shares compounds with ELG1 repair inh | cell-free firefly luciferase luminescence counter-screen, ViewLux | Potency, µM (top dose mostly 46.1 µM), without a hit: at the highest dose activity change, negative = inhibition, most hits filed as inhibitors | hit rate 3% among 350 | AID 624247; note: potency is the fitted concentration of half-maximal effect; % is set by controls: 0 for no effect and ±100 for the full control effect
# ELG1-Luc inh = human ELG1 repair inhibition, luciferase-tagged ELG1 confirmation; shares compounds with ELG1 repair inh; Potency, µM (highest dose often 46.1 µM), inactives show at the highest dose activity change, negative = inhibition, usual class: inhibitors; hit rate 68% among 670; HEK293T ELG1-luciferase levels, luminescence; cells co-treated with 5-fluorouridine; note: potency is the fitted concentration of half-maximal effect; % is set by controls: 0 for no effect and ±100 for the full control effect; nearly all actives have a fitted effect of over 55% in size
# ELG1-Luc MMS = MMS-stimulated human ELG1 repair inhibition, confirmed. shares compounds with ELG1 repair inh. Potency, µM (titrated, usually from 46.1 µM), for the others: at the top dose activity change, negative = inhibition, most hits filed as inhibitors. hit rate 53% among 670. HEK293T luciferase-tagged ELG1 level, MMS stimulated. AID 624249; note: potency is the fitted concentration of half-maximal effect; % is set by controls: 0 for no effect and ±100 for the full control effect; nearly all actives have a fitted effect of over 60% in size
# ELG1 5-FU = confirmation of ELG1 repair inhibitors: viability with 5FU | shares compounds with ELG1 repair inh | cell viability with 5-FU, ELG1-dependent repair | Potency, µM (top dose mostly 46.1 µM), for the others: top-dose activity change, negative = viability loss, actives largely listed as cytotoxic | 670 tested, under 10 active;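 note: ELG1-luc HEK293T cells cotreated with 5-fluorouridine at 10 µM final; potency is the fitted concentration of half-maximal effect; viability measured 16 h after compound addition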
# ELG1 MMS cell = confirmation of ELG1 repair inhibitors: viability with MMS. shares compounds with ELG1 repair inh. Cell viability with MMS, ELG1-dependent DNA repair. Potency, µM (top dose mostly 46.1 µM), for the others: at the highest dose activity change, negative = viability loss, most hits filed as cytotoxic. hit rate 33% among 670;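 note: ELG1-luc HEK293T cells co-treated with 10 µM MMS; potency is the fitted concentration of half-maximal effect; viability read 16 h after compound addition; % is set by controls: 0 for no effect and ±100 for the full control effect; nearly all actives have a fitted effect of over 60% in size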
# ELG1 unstim viab = unstimulated viability counter-screen for ELG1 repair hits. Potency, µM (top dose mostly 45.9 µM), without a hit: top-dose activity change, negative = loss of viability, most hits filed as cytotoxic. cell viability counter-screen, unstimulated, luminescence. shares compounds with ELG1 repair inh. hit rate 8% among 900. AID 624252;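 note: potency is the fitted concentration of half-maximal effect; compound exposure lasted 16 hours before reading; % is set by controls: 0 for no effect and ±100 for the full control effect; nearly all actives have a fitted effect of over 55% in size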
# FLuc biochem = inhibits purified firefly luciferase, counter-screen for ELG1 hits; shares compounds with ELG1 repair inh; AID 624253; Potency, µM (titrated, usually from 57.5 µM), without a hit: at the top dose activity, negative = inhibition, actives largely listed as inhibitors; purified firefly luciferase, luminescence counter-screen; hit rate 10% among 350; note: potency is the fitted concentration of half-maximal effect; % is set by controls: 0 for no effect and ±100 for the full control effect
# * = called active by the depositor; i = inactive; u = inconclusive; x = not tested or not shown; ! = a repeat was not active. Compounds with a hit are over-represented: about 2.3% of the library has one in this group of screens. Unless noted, calls come from the whole dose curve; as a rule, active = well fitted curve in the direction sought with a large enough effect; inconclusive = small, poorly fitted or top-dose-only effect, or another doubt; inactive = no such curve, though single readings can be large; an effect the other way counts as inactive or inconclusive.
SMILES,TRPV1 potentiator,ELG1 repair inh,TRPV1 ag,FUS suppressor,Giardia killer,ELG1 FLuc counter,ELG1-Luc inh,ELG1-Luc MMS,ELG1 5-FU,ELG1 MMS cell,ELG1 unstim viab,FLuc biochem
CC(C)(C)OC(=O)NCc1ccc(NC(=O)c2nc[nH]c2C(=O)Nc2cc(Br)ccc2F)cc1,x,x,x,i,x,x,x,x,x,x,x,x
CC(C)(C)OC(=O)N1CCN(C(=O)c2[nH]cnc2C(=O)Nc2ccccc2F)CC1,x,x,x,i,x,x,x,x,x,x,x,x
COc1ccccc1NC(=S)NC(=O)/C=C/c1ccco1,29.1,-4.0%,18.9,x,-11.5,x,x,x,x,x,x,x
O=C(CC1CCCC1)NCCS(=O)(=O)N1CCN(c2ccccc2F)CC1,-7.4,-21.3%,4.3,i,6.5,x,x,x,x,x,x,x
O=C(CSc1ccc(Cl)cc1)Nc1ccc(N2CCN(C(=O)c3ccc(Cl)cc3)CC2)cc1,23.8,-23.6%,-3.7,i,0.3,x,x,x,x,x,x,x
CC(C)(C)OC(=O)NCc1ccc(NC(=O)c2nc[nH]c2C(=O)NCCCCCCNC(=O)c2[nH]cnc2C(=O)Nc2ccc(CNC(=O)OC(C)(C)C)cc2)cc1,x,2.31µM*,x,i,-0.2,x,1.12µM*,25µM*,u,u,u,x
COc1ccc(C2=Nn3c(nnc3-c3ccncc3)SC2)cc1,-13.3,2.31µM*,20.9,i,-8.4,-3.1%,6.29µM*,u,-1.7%,-6.2%,-11.5%,-9.6%
Cc1cc(NC(=O)c2cnn3c(C(F)(F)F)cc(-c4ccc(Br)cc4)nc23)no1,-0.7,14.6µM*,u,i,6.7,1.6%,5µM*,-6.9%,u,1.6%,-19.8%,3.7%
COc1ccc(-c2cc(C(F)F)n3ncc(C(=O)Nc4ccc(C(=O)N5CCOCC5)cc4)c3n2)cc1,-6.8,2.59µM*,10.6,i,18.2,x,2.81µM*,-27.7%,u,5.9%,u,x
Cc1cccc(NC(=O)Cc2nc(-c3c[nH]c(C(=O)N4CCCC4)c3)cs2)c1,7.7,u,0.5,i,-19.5,x,x,x,x,x,x,x
COc1ccc(OCC(=O)Nc2ccc(-c3nc4cc(C)c(C)cc4o3)cc2)cc1,1.8,x,2.6,i,-6.0,57.1%,x,x,x,x,u,15µM*!
COCCn1c(C(C)C)nc2oc3ccccc3c(=O)c2c1=O,4.2,1.41µM*,4.9,i,-6.2,x,4.8%,10.5%,10.3%,7.6%,12.1%,x
CN=C1SC(CC(=O)Nc2ccccc2F)C(=O)N1/N=C/c1ccc(O)c(OC)c1 (stereo not drawn),18.9,2.91µM*,-5.1,i,-9.7,x,14.1µM*,11.8%,u,-0.5%,u,x
CC(=O)NC(CC(=O)Nc1ccc(S(=O)(=O)Nc2nccs2)cc1)c1ccccc1 (stereo not drawn),12.9,0.517µM*,-1.1,i,5.6,6.4%,u,-5.8%,4.9%,10.6%,5.3%,1.6%
CCC(C)Sc1cc(-c2nc3ccccn3c2NC2CCCCC2)ccc1OC (stereo not drawn),-11.6,u,0.4,u,-7.2,x,x,x,x,x,x,x
